The values below come from ChEMBL document CHEMBL2218924, “A broad activity screen in support of a chemogenomic map for kinase signalling research and drug discovery” (Biochem J, 2013).

Assay [1] concerns the target T1, Ephrin type-B receptor 1 (Homo sapiens) (UniProt P54762).
T1 sequence (whole entry): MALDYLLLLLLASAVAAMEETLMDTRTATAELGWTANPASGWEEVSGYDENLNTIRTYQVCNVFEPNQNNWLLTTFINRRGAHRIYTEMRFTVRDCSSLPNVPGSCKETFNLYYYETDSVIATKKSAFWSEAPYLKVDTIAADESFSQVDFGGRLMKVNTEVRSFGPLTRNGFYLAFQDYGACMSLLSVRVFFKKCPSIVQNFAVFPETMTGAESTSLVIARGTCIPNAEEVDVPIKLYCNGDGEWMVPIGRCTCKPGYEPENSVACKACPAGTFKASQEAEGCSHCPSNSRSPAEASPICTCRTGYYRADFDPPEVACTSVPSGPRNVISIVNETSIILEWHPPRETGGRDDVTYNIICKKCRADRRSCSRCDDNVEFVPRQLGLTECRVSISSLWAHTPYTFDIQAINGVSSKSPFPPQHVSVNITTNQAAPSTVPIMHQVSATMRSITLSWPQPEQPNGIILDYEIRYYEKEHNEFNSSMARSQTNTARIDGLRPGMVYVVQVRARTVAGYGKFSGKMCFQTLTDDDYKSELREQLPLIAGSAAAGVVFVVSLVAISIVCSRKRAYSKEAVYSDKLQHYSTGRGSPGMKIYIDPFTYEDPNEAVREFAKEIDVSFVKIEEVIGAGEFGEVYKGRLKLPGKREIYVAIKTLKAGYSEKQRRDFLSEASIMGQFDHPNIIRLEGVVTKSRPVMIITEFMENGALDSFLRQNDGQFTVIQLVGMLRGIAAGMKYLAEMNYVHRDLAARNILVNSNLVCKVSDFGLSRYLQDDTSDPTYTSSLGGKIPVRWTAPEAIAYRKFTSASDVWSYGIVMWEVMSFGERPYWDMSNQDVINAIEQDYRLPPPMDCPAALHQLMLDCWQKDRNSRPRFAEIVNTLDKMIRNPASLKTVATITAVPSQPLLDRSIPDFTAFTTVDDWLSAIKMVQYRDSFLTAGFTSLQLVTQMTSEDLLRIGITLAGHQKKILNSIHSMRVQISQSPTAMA
Conditions: at 10 µM; call rule not given here.

For assay [2], the target named is T2, Ephrin type-B receptor 2 (Homo sapiens) (UniProt P29323).
T2 sequence (whole entry): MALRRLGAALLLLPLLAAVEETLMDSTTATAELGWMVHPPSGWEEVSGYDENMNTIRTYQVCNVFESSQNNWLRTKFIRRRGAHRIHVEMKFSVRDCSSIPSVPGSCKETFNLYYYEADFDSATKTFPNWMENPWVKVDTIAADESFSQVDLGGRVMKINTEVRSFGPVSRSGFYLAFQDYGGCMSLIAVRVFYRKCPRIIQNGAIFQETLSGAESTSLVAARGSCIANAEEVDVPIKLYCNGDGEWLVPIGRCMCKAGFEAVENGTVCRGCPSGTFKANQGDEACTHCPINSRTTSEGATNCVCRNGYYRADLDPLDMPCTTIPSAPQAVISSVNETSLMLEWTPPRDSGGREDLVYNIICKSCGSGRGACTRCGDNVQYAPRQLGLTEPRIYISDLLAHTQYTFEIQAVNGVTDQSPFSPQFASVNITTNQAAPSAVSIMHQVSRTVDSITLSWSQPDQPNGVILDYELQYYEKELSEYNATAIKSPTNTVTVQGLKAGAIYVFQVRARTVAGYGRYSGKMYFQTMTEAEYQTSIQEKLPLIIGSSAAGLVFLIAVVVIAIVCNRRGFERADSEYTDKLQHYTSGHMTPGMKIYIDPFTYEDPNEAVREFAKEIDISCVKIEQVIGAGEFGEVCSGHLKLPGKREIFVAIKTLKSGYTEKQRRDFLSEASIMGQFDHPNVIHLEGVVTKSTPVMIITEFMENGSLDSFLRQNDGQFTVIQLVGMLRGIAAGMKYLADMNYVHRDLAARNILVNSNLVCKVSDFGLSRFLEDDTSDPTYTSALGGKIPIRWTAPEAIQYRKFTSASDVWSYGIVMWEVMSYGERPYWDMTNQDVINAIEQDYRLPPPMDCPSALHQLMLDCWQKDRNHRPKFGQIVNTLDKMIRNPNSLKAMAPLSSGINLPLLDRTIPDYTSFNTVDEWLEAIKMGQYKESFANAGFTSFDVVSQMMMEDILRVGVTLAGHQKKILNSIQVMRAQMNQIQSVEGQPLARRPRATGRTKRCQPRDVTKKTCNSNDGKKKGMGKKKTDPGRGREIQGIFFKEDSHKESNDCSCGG
Conditions: at 1 µM.

Assay [3] has as its target T2, Ephrin type-B receptor 2 (Homo sapiens). Conditions: at 10 µM.
Assay [4] addresses T3, Ephrin type-B receptor 3 (Homo sapiens) (UniProt P54753).
T3 sequence (whole entry): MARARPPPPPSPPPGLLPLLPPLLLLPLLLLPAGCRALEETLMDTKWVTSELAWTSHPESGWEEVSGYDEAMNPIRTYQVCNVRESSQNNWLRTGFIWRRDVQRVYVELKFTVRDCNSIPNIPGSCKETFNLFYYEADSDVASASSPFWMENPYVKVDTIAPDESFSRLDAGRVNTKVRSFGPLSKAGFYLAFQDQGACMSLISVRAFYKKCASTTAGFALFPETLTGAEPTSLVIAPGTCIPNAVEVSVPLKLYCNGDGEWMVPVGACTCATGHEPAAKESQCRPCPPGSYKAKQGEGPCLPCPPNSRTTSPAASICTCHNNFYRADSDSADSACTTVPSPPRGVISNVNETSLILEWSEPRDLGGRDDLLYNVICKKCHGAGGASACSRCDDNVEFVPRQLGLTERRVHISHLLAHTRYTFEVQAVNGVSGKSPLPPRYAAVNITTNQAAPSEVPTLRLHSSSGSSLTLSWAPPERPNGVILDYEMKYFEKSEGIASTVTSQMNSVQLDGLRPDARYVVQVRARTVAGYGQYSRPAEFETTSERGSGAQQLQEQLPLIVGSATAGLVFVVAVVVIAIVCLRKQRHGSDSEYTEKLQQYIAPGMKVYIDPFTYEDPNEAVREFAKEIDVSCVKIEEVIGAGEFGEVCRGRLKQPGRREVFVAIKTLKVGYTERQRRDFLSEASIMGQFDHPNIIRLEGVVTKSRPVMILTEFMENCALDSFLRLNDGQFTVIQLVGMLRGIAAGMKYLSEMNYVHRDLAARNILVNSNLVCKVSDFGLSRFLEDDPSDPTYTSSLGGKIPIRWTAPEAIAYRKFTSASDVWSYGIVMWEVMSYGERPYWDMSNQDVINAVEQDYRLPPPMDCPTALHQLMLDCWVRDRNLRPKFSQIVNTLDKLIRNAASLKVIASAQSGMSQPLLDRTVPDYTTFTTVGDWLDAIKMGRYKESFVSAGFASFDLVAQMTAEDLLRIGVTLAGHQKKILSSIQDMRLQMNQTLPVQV
Conditions: at 1 µM.

Assay [5] deals with T3, Ephrin type-B receptor 3 (Homo sapiens). To be noted: at 10 µM.
The target in assay [6] is T4, Ephrin type-B receptor 4 (Homo sapiens) (UniProt P54760).
T4 sequence (whole entry): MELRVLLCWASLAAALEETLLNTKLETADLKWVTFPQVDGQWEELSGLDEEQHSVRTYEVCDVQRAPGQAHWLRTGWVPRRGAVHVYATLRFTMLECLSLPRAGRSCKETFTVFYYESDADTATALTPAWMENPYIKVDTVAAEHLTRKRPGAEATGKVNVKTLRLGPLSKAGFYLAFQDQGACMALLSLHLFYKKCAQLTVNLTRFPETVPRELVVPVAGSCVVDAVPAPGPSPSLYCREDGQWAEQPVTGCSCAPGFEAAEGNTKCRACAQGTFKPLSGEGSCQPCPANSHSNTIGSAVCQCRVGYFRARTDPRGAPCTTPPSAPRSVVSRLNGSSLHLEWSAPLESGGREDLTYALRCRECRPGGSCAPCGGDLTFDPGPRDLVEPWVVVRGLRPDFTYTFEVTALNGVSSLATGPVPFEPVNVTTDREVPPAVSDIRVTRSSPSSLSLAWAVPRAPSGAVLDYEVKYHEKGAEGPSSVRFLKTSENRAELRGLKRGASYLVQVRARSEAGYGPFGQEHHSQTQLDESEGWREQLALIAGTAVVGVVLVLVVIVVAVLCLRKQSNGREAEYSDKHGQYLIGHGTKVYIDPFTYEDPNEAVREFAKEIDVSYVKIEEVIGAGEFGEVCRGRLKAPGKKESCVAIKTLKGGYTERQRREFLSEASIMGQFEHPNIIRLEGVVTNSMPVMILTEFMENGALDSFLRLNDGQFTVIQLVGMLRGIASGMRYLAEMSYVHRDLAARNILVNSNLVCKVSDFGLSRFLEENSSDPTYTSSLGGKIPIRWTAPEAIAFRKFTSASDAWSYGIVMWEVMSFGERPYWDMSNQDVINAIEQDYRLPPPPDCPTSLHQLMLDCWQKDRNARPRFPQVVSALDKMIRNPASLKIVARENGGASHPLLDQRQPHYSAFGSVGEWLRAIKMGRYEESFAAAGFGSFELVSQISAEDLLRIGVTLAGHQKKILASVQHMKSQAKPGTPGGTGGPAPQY
To be noted: at 1 µM.

For assay [7], the target named is T4, Ephrin type-B receptor 4 (Homo sapiens). To be noted: at 10 µM.
Assay [8] concerns the target Receptor tyrosine-protein kinase erbB-4 (Homo sapiens) (UniProt Q15303). Conditions: at 1 µM.
The target is the same in assay [9]. Conditions: at 10 µM.
In assay [10] the target is Focal adhesion kinase 1 (Homo sapiens) (UniProt Q05397). To be noted: at 1 µM.
Assay [11] has the same target. Conditions: at 10 µM.
Assay [12] has as its target Fibroblast growth factor receptor 1 (Homo sapiens) (UniProt P11362). Conditions: at 1 µM.
Assay [13] has the same target. Conditions: at 10 µM.
Assay [14] concerns the target Fibroblast growth factor receptor 2 (Homo sapiens) (UniProt P21802). Conditions: at 1 µM.
The target is the same in assay [15]. To be noted: at 10 µM.
The target of assay [16] is Fibroblast growth factor receptor 3 (Homo sapiens) (UniProt P22607). To be noted: at 1 µM.
Assay [17] has the same target. To be noted: at 10 µM.
In assay [18] the target is Fibroblast growth factor receptor 4 (Homo sapiens) (UniProt P22455). Conditions: at 1 µM.
The target is the same in assay [19]. To be noted: at 10 µM.
The target of assay [20] is Tyrosine-protein kinase Fer (Homo sapiens) (UniProt P16591). Conditions: at 1 µM.

Broadly, the residual activity is the signal under treatment as a percentage of the control signal.

Sequence of Fibroblast growth factor receptor 3 (Homo sapiens) (P22607 23-806 limits assumed): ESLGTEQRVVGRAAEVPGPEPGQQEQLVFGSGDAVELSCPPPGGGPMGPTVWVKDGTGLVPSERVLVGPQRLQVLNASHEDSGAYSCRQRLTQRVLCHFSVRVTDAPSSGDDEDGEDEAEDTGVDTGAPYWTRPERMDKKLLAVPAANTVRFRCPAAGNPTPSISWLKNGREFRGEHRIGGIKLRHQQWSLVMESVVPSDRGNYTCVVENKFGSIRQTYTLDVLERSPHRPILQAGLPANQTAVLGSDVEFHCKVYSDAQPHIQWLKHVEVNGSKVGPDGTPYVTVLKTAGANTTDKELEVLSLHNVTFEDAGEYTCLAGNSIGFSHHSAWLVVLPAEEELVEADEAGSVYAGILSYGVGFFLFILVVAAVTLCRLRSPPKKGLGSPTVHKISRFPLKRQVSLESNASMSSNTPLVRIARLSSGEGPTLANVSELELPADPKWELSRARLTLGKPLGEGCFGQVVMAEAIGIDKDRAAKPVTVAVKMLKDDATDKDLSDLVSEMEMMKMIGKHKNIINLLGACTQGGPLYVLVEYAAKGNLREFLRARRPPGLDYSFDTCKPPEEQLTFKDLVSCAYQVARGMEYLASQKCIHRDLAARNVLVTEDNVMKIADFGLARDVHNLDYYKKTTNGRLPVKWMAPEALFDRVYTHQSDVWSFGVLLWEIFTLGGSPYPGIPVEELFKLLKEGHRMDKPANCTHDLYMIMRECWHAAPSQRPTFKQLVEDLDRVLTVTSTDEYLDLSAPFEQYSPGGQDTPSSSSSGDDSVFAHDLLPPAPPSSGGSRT
Sequence of Fibroblast growth factor receptor 4 (Homo sapiens) (P22455 22-802 limits assumed): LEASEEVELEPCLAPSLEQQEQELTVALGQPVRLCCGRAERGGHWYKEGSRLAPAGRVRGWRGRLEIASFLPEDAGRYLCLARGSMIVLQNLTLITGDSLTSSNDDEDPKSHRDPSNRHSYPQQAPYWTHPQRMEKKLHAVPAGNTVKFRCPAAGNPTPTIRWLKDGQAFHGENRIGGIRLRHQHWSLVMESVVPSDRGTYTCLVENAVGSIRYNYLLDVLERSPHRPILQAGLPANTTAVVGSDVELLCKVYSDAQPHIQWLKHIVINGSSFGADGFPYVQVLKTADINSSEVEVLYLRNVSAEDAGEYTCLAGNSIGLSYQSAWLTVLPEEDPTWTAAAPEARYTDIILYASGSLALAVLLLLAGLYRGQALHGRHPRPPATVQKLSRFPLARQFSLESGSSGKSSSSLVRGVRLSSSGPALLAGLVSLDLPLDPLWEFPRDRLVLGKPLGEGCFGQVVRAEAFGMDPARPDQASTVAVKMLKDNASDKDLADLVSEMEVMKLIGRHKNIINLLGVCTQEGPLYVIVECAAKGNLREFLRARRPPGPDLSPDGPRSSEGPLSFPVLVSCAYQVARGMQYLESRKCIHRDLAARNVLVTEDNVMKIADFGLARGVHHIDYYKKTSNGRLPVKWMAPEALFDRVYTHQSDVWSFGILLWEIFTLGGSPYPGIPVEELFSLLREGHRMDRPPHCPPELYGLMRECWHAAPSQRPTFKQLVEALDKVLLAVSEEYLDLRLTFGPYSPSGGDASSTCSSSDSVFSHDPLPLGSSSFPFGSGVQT
Sequence of Fibroblast growth factor receptor 1 (Homo sapiens) (P11362 22-822 limits assumed): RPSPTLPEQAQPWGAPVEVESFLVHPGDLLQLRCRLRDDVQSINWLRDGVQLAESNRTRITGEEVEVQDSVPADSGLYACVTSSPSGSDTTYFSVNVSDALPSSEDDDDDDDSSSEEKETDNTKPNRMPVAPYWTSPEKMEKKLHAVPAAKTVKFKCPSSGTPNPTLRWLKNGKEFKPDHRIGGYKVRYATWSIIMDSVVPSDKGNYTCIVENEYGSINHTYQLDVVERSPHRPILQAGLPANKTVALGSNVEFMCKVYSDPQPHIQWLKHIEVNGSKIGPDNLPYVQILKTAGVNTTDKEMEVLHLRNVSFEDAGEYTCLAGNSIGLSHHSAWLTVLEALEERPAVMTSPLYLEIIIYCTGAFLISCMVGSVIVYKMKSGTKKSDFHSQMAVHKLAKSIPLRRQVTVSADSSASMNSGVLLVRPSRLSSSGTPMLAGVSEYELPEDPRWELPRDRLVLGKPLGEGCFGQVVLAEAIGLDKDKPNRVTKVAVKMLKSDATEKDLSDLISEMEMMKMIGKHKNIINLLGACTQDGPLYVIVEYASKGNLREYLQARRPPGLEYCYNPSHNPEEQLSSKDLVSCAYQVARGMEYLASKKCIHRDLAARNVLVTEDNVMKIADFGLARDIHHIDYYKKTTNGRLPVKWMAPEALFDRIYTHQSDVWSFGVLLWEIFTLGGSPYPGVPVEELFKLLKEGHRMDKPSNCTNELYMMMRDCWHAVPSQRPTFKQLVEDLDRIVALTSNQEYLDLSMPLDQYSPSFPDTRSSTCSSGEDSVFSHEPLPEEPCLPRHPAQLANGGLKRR
Sequence of Tyrosine-protein kinase Fer (Homo sapiens) (P16591 whole entry, looked up): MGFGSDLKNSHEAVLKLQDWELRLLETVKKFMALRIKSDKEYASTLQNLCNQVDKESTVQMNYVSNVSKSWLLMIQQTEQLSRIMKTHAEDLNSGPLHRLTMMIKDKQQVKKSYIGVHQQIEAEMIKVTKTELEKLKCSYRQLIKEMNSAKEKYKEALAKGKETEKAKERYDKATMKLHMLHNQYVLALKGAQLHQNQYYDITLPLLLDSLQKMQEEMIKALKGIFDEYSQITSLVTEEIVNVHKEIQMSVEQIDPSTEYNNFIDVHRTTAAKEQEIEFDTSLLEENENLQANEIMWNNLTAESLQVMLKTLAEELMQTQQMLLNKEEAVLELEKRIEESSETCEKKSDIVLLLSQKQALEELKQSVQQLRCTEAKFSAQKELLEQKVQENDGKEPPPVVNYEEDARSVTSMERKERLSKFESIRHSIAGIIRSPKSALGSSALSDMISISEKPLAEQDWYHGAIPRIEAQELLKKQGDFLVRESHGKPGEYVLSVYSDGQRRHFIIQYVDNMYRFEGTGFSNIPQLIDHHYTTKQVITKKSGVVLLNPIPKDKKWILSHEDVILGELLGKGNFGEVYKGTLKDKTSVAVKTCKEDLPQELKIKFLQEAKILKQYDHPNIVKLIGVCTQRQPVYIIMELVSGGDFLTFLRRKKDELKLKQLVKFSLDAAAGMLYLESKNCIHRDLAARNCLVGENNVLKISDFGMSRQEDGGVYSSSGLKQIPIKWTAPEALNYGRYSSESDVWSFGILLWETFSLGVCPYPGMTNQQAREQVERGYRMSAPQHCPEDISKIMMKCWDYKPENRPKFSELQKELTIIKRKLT
Sequence of Fibroblast growth factor receptor 2 (Homo sapiens) (P21802 22-821 limits assumed): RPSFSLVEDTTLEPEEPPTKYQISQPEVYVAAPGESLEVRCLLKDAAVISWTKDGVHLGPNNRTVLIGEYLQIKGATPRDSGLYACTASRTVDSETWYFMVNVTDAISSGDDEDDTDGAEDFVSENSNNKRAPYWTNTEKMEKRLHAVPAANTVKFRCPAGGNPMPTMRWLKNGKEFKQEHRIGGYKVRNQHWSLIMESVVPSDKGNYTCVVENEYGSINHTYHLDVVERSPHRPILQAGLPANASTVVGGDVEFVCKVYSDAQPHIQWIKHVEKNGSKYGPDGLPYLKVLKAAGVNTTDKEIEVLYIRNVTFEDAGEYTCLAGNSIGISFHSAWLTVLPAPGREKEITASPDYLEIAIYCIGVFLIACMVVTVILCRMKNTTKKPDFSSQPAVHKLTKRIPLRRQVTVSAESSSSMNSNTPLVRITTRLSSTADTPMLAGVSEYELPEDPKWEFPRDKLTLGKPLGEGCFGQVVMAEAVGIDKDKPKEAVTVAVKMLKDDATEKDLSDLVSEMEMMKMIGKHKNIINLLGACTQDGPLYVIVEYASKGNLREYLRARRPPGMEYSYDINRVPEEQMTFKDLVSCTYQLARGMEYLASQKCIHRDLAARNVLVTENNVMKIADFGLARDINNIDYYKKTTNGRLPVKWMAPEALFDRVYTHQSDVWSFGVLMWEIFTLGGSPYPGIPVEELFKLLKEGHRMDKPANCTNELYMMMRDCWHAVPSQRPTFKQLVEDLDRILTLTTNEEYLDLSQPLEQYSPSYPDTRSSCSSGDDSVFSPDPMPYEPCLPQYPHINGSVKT
Sequence of Focal adhesion kinase 1 (Homo sapiens) (Q05397 2-1052 limits assumed): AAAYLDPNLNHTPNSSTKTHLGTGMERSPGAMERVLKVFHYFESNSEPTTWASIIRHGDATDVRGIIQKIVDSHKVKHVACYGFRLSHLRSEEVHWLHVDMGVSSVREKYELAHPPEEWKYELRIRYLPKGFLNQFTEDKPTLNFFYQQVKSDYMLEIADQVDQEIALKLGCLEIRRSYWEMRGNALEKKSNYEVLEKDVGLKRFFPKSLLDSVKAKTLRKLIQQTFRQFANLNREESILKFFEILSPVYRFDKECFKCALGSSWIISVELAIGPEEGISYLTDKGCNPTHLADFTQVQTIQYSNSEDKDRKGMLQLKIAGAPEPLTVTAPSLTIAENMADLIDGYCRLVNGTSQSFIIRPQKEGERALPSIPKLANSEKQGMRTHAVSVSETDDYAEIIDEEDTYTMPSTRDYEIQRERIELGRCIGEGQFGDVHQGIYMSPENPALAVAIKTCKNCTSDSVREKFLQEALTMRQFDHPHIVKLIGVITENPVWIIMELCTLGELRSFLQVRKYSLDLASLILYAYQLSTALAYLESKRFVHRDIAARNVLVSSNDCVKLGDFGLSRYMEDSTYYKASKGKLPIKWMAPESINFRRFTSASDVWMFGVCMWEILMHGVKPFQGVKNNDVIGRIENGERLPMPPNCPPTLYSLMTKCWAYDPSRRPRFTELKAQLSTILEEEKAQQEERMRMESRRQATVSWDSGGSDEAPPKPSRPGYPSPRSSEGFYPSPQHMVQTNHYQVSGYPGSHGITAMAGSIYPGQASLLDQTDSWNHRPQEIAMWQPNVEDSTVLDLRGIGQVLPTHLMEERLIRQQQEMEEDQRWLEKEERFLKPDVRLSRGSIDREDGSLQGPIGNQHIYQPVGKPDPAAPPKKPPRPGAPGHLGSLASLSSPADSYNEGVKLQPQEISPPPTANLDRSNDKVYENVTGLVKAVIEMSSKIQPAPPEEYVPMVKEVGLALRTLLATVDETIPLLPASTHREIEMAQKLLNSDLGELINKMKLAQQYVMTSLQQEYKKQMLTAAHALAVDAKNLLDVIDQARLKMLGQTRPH

Consider `NC(=O)Nc1sc(-c2ccc(F)cc2)cc1C(N)=O`, for which the residual activity in assay [1] is 0%; in assay [2] it was 93%; in assay [3], 19%; in assay [4], 117% (inactive); in assay [5], 117%; in [6] it was 49%. Also, the residual activity in assay [7] was 6%; in assay [8], 91%; in assay [9], 59%; in assay [10], 68%; in [11] it was 9%; in [12], 29%. The residual activity in assay [13] worked out at 5%; in assay [14] it was 50%; in assay [15], 10%; in assay [16], 81%; in assay [17], 15%; in [18], 106%. Further, the residual activity in assay [19] came out at 91%; in assay [20], 83%.
For the molecule `COc1ccc2c(c1)c(C1=C(c3c[nH]c4ccccc34)C(=O)NC1=O)cn2CCCN(C)C`, the residual activity in assay [1] is 53%; in assay [2] it was 109%; in [4], 111% (inactive); in assay [5], 124%; in [8], 75%; in assay [9], 53%. Moreover, the residual activity in [12] is 38%; in assay [13] it was 3%; in assay [14], 72%; in assay [15] it was 18%; in assay [16], 63%; in [17], 13%. The results for the residual activity in assay [18] and in assay [20] were 120% and 102%, respectively.
As to `c1ccc(-c2cnc(Nc3ccc(OCCN4CCCC4)cc3)s2)cc1`, the residual activity in [1] is 65%; in assay [4], 112% (inactive); in assay [5], 120%; in [6] it was 109%; in [7] it was 64%; in assay [9], 61%. Also, the residual activity worked out at 132% in assay [10]; 46% in assay [11]; 59% in assay [12]; 8% in assay [13]; 80% in assay [14]; 28% in assay [15]. For the same molecule, the residual activity in assay [20] was 111%.
Turning to `N#C/C(=C1/Nc2ccccc2S1)c1ccnc(NCCc2cccnc2)n1`, the residual activity in [1] is 55%; in assay [4], 141% (inactive); in assay [5], 74%; in assay [6] it was 72%; in assay [7], 73%; in [8], 88%. In addition, the residual activity came out at 61% in [9]; 100% in assay [10]; 60% in assay [11]; 100% in assay [14]; 45% in [15]; 117% in assay [18]. For the same molecule, the residual activity in assay [19] was determined as 67%; in [20], 89%.
On to `O=C(NC(NC(=S)Nc1ccc(F)c([N+](=O)[O-])c1)C(Cl)(Cl)Cl)C(c1ccccc1)c1ccccc1` (stereo not given), for which the residual activity in assay [1] was 84%; in [4], 104% (inactive); in assay [5], 84%; in assay [13], 59%; in [15] it was 73%; in assay [19], 83%.
On to `COc1ccc(Cl)cc1NC(=O)Nc1cc(C)nc2ccccc12`, for which the residual activity in assay [1] worked out at 68%; in assay [6] it was 96%; in [7], 100%; in [8] it was 96%; in assay [9], 80%; in assay [10], 127%. Besides, in [11], the residual activity amounted to 64%.
As to `COc1cc2nccc(Oc3ccc(NC(=O)Nc4cc(C)on4)c(Cl)c3)c2cc1OC`, the residual activity in assay [1] was -1%; in assay [2] it was -2%; in assay [3] it was -1%; in assay [9] it was 75%; in [10], 96%; in [11], 35%. Further, the residual activity stood at 25% in [14]; 5% in [15]; 28% in [17]; 76% in [18]; 31% in assay [19].
